Assay outcomes as filed in PubChem BioAssay.
hgDAF12 agonist – hgDAF-12 agonism, primary luciferase screen; activation, % at 6.8 µM; HEK293 GAL4-hgDAF12 UAS-luciferase reporter, agonist luminescence; normalized to butyrate control; 370,000 compounds, 1.8% hits;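 active = activation above a cutoff set at the mean of all screened compounds plus 3 SD, cut at about 10% in these data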;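 also: 0% = DMSO wells and 100% = sodium butyrate wells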
DAX1 inh-1 – NR0B1 (DAX1) inhibition; HEK293 Gal4-DAX1 luciferase reporter, luminescence; inhibition, % at 6.75 µM; AID 504766; 340,000 compounds, 0.99% hits;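 active = inhibition above the mean over all tested compounds plus 3 SD, cut at about 4.2% in these data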;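 also: 0% = DAX1-transfected cells with DMSO and 100% = empty-vector control cells with DMSO; inhibition shows as a rise in luminescence from relieved DAX1 repression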
Target sequence (P51843 207-470 limits assumed): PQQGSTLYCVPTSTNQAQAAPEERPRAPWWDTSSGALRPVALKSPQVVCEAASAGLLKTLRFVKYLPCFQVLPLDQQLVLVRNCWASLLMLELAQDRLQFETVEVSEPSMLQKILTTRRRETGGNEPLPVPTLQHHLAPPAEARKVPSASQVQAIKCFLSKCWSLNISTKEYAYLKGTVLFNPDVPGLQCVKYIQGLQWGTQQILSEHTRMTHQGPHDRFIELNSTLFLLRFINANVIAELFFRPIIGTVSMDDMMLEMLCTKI
hcDAF12 agonist – H. contortus DAF-12 activation, primary screen; HEK293 hcDAF-12 lit1-tk-luc reporter, luminescence; 0% DMSO, 100% Δ7-dafachronic acid; activation, % at 6.8 µM; 370,000 compounds, 1.4% hits; AID 652067;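 active = activation above the mean of all tested compounds plus 3 SD, cut at about 5.5% in these data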;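 also: 100% = response to 3 µM Δ7-dafachronic acid high control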
DAX1 inh-2 – blocks DAX1 repression of SF-1 activated StAR promoter | 370,000 compounds, 1.1% hits | AID 652010 | inhibition, % at 6.8 µM | HEK293T StAR-luciferase reporter, SF-1/DAX-1 repression relief;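 active = inhibition above the mean over all tested compounds plus 3 SD, cut at about 3.6% in these data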;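 also: 0% = DAX-1 cells with DMSO and 100% = cells lacking DAX-1 with DMSO; higher inhibition means more luminescence from relief of DAX-1 repression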
ssDAF12 agonist – activators of S. stercoralis DAF-12 nuclear receptor; HEK293 ssDAF-12/GRIP1 lit1-tk-luc reporter, luminescence; % of 3 µM dafachronic acid response; activation, % at 6.8 µM; 370,000 compounds, 1% hits; AID 652126;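 active = activation above the mean over all tested compounds plus 3 SD, cut at about 0.9% in these data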;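 also: 0% = DMSO-only wells and 100% = 3 µM delta7-dafachronic acid wells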
Starred values were filed as active, the others as inactive; / = no result given. A selection: hits, their analogues and other compounds. The true share with any hit is near 4.1%.

SMILES	hgDAF12 agonist	DAX1 inh-1	hcDAF12 agonist	DAX1 inh-2	ssDAF12 agonist
O=C(O)c1cccc(COc2ccc(CO)cc2Cl)c1	1	-6	2	3.6*	0
COc1ccc(NC(=O)C2=C(C)NC(=S)NC2c2ccc(O)c(OC)c2)cc1 (centres undefined)	5	0	0	0	-1
COc1ccc2nc(NC(=O)CN3CCOCC3)sc2c1	11*	1	1	0	-1
O=Cc1ccc(OCc2ccccn2)cc1	11*	1	1	0	-1
CC1=CC(c2ccccc2)n2nnnc2N1 (centres undefined)	3	11*	-1	0	0
Cc1cc(-c2n[nH]c(=S)n2N=Cc2cccc(OCc3ccccc3)c2)n[nH]1	3	/	0	2	-1
CCOC(=O)Nc1cc(OC)cc2ccc(C)nc12	0	2	0	-2	0
COc1cc(/C=C/C(=O)O)cc(S(=O)(=O)N2CCc3ccccc32)c1OC	1	-2	2	-1	2.3*
CC(=O)Nc1nc2c(F)cccc2s1	1	0	0	0	-1
Cc1ccc(S(=O)(=O)N2CCN(C(=O)c3cc4c(s3)CCC(C)C4)CC2)cc1 (centres undefined)	0	-1	0	1	0
Cc1ccc(S(=O)(=O)N(C)C)cc1NC(=O)c1ccc2ccccc2n1	5	2	2	0	1.1*
Cc1ccc2nc(SCc3nc4ccccc4c(=O)[nH]3)[nH]c2c1	11*	0	4	2	-1
Cc1ccc(/C=N/Nc2nc3ccccc3[nH]2)s1	10	0	6.1*	3	1
COC(=O)[C@]12C[C@H](CC(=O)NCCC(C)C)C(=O)N(Cc3ccco3)C1=C[C@H](C(C)C)O[C@@H]2C1CC1	4	/	-3	0	-1
COC(=O)C[C@H]1CC[C@H]2[C@H](COc3ccc(NC(=O)c4cccs4)cc3C(=O)N2C)O1	4	/	-2	1	-2
COC(=O)[C@]12C[C@H](CC(=O)N3CCCCC3)C(=O)N(Cc3ccccc3)C1=C[C@H](C1CCCC1)O[C@@H]2C	-1	/	-2	0	-1
CCCc1c(-c2ccc(OC)cc2)ncn1CCc1ccccc1OC	-9	/	-6	-5	-2
N=c1n(CC(=O)c2ccc(Br)s2)c2ccccc2n1Cc1ccccc1	-2	-1	-1	0	-1
Cn1c(N)c(C(=O)COC(=O)CSc2ccccc2)c(=O)n(C)c1=O	1	8.5*	-2	0	-1
COc1ccc(-n2c(C)c(C)c3c(NCCCO)ncnc32)cc1	1	0	0	1	0
Cn1c(C(=O)c2ccccc2[N+](=O)[O-])nc2ccccc21	4	1	5.8*	-1	0
COC(=O)c1c(C)oc(C)c1S(=O)(=O)N1CCCC1	-1	4.4*	-1	0	-1
COC(=O)c1ccc2nc(-c3ccc(F)cc3)c(CC3CCCCC3)n2c1	6	/	4	2	1.1*
CN(C)c1ccc(C(C#N)c2ccc(Cl)cc2)nn1 (centres undefined)	3	0	0	0	-1
O=C(O)Cn1cc(/C=C/[N+](=O)[O-])c2ccccc21	3	-1	4	1	0.9*
SMILES	hgDAF12 agonist	DAX1 inh-1	hcDAF12 agonist	DAX1 inh-2	ssDAF12 agonist
O=C(CN(Cc1ccc(F)cc1)C(=O)CCC(=O)Nc1nccs1)NCc1ccc(F)cc1	-2	4.6*	-3	0	-2
C=CCn1c(=NC(=O)c2cccc(N3C(=O)CCC3=O)c2)sc2cccc(OC)c21	0	4.8*	-2	-1	-1
CC1(C)Cc2nc3[nH]c(=S)[nH]c(=O)c3cc2CO1	1	4.8*	0	1	-1
O=C(Nn1c(SCc2cccc([N+](=O)[O-])c2)nc2ccccc2c1=O)c1ccccc1	13*	2	4	3	0
Cn1cc(C=C2C(=O)CC(C)(C)CC2=O)c2ccccc21	2	-2	1	0	1.3*
CCNc1nc(-c2ccc(Cl)cc2)cs1	12*	1	2	1	0
CCOC(=O)Cc1cc(=O)n2[nH]c(-c3ccccc3)cc2n1	/	0	/	/	/
O=C(COc1ccc(Cl)cc1)Nc1cccc(-c2ccc(N3CCOCC3)nn2)c1	12*	-1	5	3	0
CN(C)C1=NCCN1CCCC1CCCC1	0	2	-1	0	-1
O=C(Nc1ccc2oc(=O)ccc2c1)c1ccccc1[N+](=O)[O-]	0	1	1	-2	-1
O=S(=O)(c1cccc2cccnc12)N1CCC(c2cn3ccccc3n2)CC1	1	/	0	-2	-2
Cc1nc2ccc(C(=O)NC(C)(C)C)cn2c1N(C)C(=O)CCc1ccccc1	0	/	-2	0	-1
CC(=O)Nc1ccc(CN(C)c2c(C)nc3ccc(C(=O)NCCCN4CCCC4=O)cn23)cc1	-1	/	-2	0	-1
O=C(CN1CCN(c2nc(-c3ccccc3)cs2)CC1)Nc1ccc(F)cc1F	-1	/	-3	-1	-1
CSc1ccc(C(=O)N2CCc3ccc(NC(=O)c4ccccn4)cc3C2)cc1	3	0	0	1	-1
COc1cc(/C=N/N=C2/NC(=O)C(CC(=O)O)S2)ccc1OCc1ccc(Cl)cc1 (centres undefined)	12*	3	5	3	-1
COc1ccc(NC(=O)C2C3C=CC(C3)C2C(=O)NCc2ccco2)c(OC)c1 (centres undefined)	1	5.9*	-1	0	-1
COc1ccccc1C(=O)COC(=O)Cc1n[nH]c(=O)c2ccccc12	2	1	2	1	0
COc1ccc(S(=O)(=O)N2CCCc3nc(-c4ccccc4)ccc32)cc1	0	/	2	0	-1
Cc1cccc(N2C(=O)C3C4C=CC(C5CC45)C3C2=O)n1 (centres undefined)	2	4	-1	0	0
Cc1ccc(Cl)cc1N1CCN(C(=O)Cc2c(C(=O)O)[nH]c3ccc(Cl)cc23)CC1	-2	0	1	0	0
COc1ccccc1C(=O)N1CCN(C(=O)[C@H]2O[C@@H](n3ccc(N)nc3=O)[C@H](O)[C@@H]2O)CC1	0	/	0	1	-1
Cc1ccc(NC(=O)NCC2CCN(Cc3cccc(Cl)c3)CC2)cc1Cl	3	1	-1	0	1.7*
O=C(/C=C/c1cccc([N+](=O)[O-])c1)OCC(=O)N1CCN(C(=O)c2ccco2)CC1	12*	-2	0	-1	0
